Shown are actives, neighbours in structure and some others; about 5.2% of the full set was active somewhere.
FBPA coupling cs = qHTS Assay for Inhibitors of Fructose-1,6-bisphosphate Aldolase from Giardia Lamblia: Coupling assay counterscreen; coupling enzyme system counterscreen, AmpLite Red fluorescence; actives 0.67% (n = 290,000); activity change, negative = inhibition, % at 58.2 µM, hits read low; AID 2472, 2010; in the data active means activity change below about -30%
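First, compound is pin-transferred into glyceraldehyde-3-phosphate coupling-enzyme reagent at 57.5 uM final and held 10 min at RT. Next, substrate, coupling system and AmpLite Red are added. After 20 min RT, fluorescence (525/598 nm) is read.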
Tau ThT inhib = qHTS for Inhibitors of Tau Fibril Formation, Thioflavin T Binding; recombinant tau K18 P301L, heparin-induced fibrillization, ThT fluorescence; Potency, µM (highest dose often 57.4 µM), for the others: top-dose activity, negative = inhibition, actives largely listed as inhibitors; actives 2.1% (n = 270,000); AID 1460, 2008; further: potency means the concentration at half of the fitted maximal effect; nearly all actives have a fitted effect of over 55% in size
Target sequence (P10636 561-689 P618L limits assumed): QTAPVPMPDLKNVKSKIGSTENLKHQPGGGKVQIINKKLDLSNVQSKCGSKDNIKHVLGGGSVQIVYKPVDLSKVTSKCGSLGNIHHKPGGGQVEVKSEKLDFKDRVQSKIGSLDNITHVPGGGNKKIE
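Using a mix of unlabeled (15 uM) and Alexa 594-labeled (0.24 uM) tau K18 P301L, heparin-triggered fibrillization over 6 hr at 37 C was scored by ThT fluorescence.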
Tau FP inhib = qHTS for Inhibitors of Tau Fibril Formation, Fluorescence Polarization | Microtubule-associated protein tau (Homo sapiens), P10636 | K18 P301L tau heparin fibrillization, Alexa594 FP, 6 h | Potency, µM (titrated, usually from 57.7 µM), without a hit: at the highest dose activity, negative = inhibition, hits mostly inhibitors | actives 0.39% (n = 280,000) | AID 1468, 2008; further: potency means the concentration at half of the fitted maximal effect; nearly all actives have a fitted effect of over 55% in size
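Recombinant K18 P301L […], labeled with Alexa 594 at 0.24 uM over 15 uM unlabeled; heparin inducer 20 uM final; 37 C, 6 hr; FP endpoint.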
Sfp PPTase inh = qHTS Assay for Inhibitors of Bacillus subtilis Sfp phosphopantetheinyl transferase (PPTase); Biochemical Sfp PPTase activity, qHTS; actives 3.5% (n = 310,000); 4'-phosphopantetheinyl transferase ffp (Bacillus subtilis), Q9F4F7; Potency, µM, without a hit: largest response in the series, negative = inhibition, actives largely listed as inhibitors;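 further: the enzyme is Sfp with the accession as filed and its product quenches rhodamine fluorescence; potency means the concentration at half of the fitted maximal effect; 0% = enzyme reaction without inhibitor and -100% = no enzyme wells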
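Fluorescence-quenching assay: 15 nM Sfp-PPTase preincubated 15 min at room temperature with compound, then 5 uM rhodamine-CoA and 12.5 uM BHQ-2-labelled YbbR peptide added. Fluorescence (ex 525/em 598 nm) read at start and after 30 min; difference gives rate.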
Tau fluor counter = Counterscreen qHTS for Inhibitors of Tau Fibril Formation, Fluorescence Polarization; tau K18 P301L (four-repeat tau fragment) Alexa594 fluorescence, heparin fibrillization; Potency, µM (series often up to 57.7 µM), for the others: at the top dose activity change, negative = decrease; actives 0.93% (n = 280,000); AID 1463, 2008; further: potency means the concentration at half of the fitted maximal effect; nearly all actives have a fitted effect of over 55% in size
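Human K18 P301L tau (15 uM unlabeled plus 0.24 uM Alexa 594-labeled, final) in 100 mM sodium acetate pH 7 was mixed with compound and 20 uM heparin and incubated 6 hr at 37 C.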
Starred values were filed as active, the others as inactive; u = inconclusive; x = no result shown; [ ] = dose if it differs, or a comment. Unless noted, the call rests on the fitted dose curve; in most records, active means well fitted curve in the direction sought with a large enough effect; inconclusive means small, poorly fitted or top-dose-only effect, or another doubt; inactive means no such curve, though single readings can be large; an effect the other way counts as inactive or inconclusive. Unless noted, on the % scale 0 is the no-effect control and ±100 the full control effect.

SMILES	FBPA coupling cs	Tau ThT inhib	Tau FP inhib	Sfp PPTase inh	Tau fluor counter
CCn1c(SCC(=O)N/N=C/C=C/c2ccco2)nnc1-c1ccc(OC)cc1	-39.1*	12.9%	12.2%	u	4.1%
CC(C)CN1C(=O)/C(=C/c2ccco2)NC1=S	-9.5	u	u	35.5µM*	-18.8%
O=C1CCCC(O)=C1N=Nc1ccc(Cl)c(Cl)c1	-0.2	u	7.3%	10.6%	-9.6%
CCC(Sc1nnc2c3ccccc3n(CC)c2n1)C(=O)Nc1ccc(NC(C)=O)cc1 (stereo not given)	x	-14.5%	u	x	-25.2%
O=C(O)CCN1C(=O)/C(=C/c2ccc(-c3nc4ccccc4s3)o2)SC1=S	-1.7	1.26µM*	-5.0%	-21.3%	-25.5%
CCOC(=O)c1nnc2c(-c3ccc(Cl)cc3)c(C)nn2c1C	x	7.94µM*	2.7%	x	-25.5%
CCCCc1nnc(NC(=O)C2CC(=O)N(c3ccc(C)cc3)C2)s1 (stereo not given)	3.5	-17.4%	-0.2%	8.6%	-17.3%
COc1ccc(CCNC(=O)c2sc(=S)n(C)c2N)cc1	-0.2	-5.4%	-7.3%	u	-3.0%
CC(C)N1CCc2c(sc(NC(=O)c3cc4cc([N+](=O)[O-])ccc4s3)c2C(N)=O)C1	-6.0	3.98µM*	-2.2%	u	u
CC(=O)OCC1OC(Oc2cc(OC(C)=O)c3c(=O)cc(-c4ccc(OC(C)=O)c(OC(C)=O)c4)oc3c2)C(OC(C)=O)C(OC(C)=O)C1OC(C)=O (stereo not given)	-8.6	u	u	7.1%	u
Cc1ccc(/C=N/c2sc3c(c2C#N)CCCCC3)o1	-10.1	u	0.4%	50.1µM*	-16.3%
Cc1cc(Cl)ccc1OCCCC(=O)N1CCCCC1	2.0	-16.3%	10.1%	79.4µM*	-9.7%
O=C1N=C(N2CCOCC2)S/C1=C\c1ccccc1OS(=O)(=O)c1ccccc1	1.4	1.9%	5.6%	26.0%	-1.3%
CCOC(=O)N1CCC(NC(=O)c2oc3c(c2C)-c2[nH]ncc2CC3)CC1	-40.8*	u	4.7%	-10.8%	-15.2%
CC1CCC2(CC1)Nc1ccccc1C(=O)N2c1ccccc1 (stereo not given)	-1.3	-8.6%	0.6%	9.5%	-16.2%
O=C(Cn1c(=O)oc2ccccc21)Nc1n[nH]c(=S)s1	3.4	-14.1%	-1.7%	31.6µM*	-12.6%
Cc1ccc(OCCSc2nc3ccccc3n2CC(=O)N2CCCCC2)c(C)c1	x	u	3.8%	x	-16.2%
NNc1nc2ccc(Cl)cc2s1	-1.9	22.4µM*	u	-21.5%	14.1µM*[quencher]
COc1ccc(C2c3sc(=O)[nH]c3SCC2C(N)=O)cc1 (stereo not given)	-0.8	3.5%	-4.4%	22.9%	1.2%
Cc1ccc(S(=O)(=O)NCCC(=O)Nc2ccc(Cl)c(Cl)c2)cc1C	-5.5	7.5%	14.1µM*	6.1%	u
COc1ccc(CN=C2NN=C(c3ccccc3)CS2)cc1	-2.4	u	-2.1%	44.7µM*	-22.7%
CC(C)NC(=S)N/N=C/c1c[nH]c2ccccc12	-1.8	u	u	11.6%	u
CCOc1ccc(NC(=O)NCCN2CCN(c3cc(Cl)ccc3C)CC2)cc1	x	u	u	x	14.1µM*[quencher]
COC(=O)C1=COC(O[C@H]2OC(CO)[C@H](O)C(O)C2O)[C@H]2C1C(=O)C[C@@H]2C (stereo not given in full)	0.4	u	2.8%	2.7%	1.5%
O=C(O)c1cc(/C=C/c2ccc(N3CCOCC3)c([N+](=O)[O-])c2)nc2ccccc12	-0.8	14.1µM*	-4.6%	15.7%	-21.9%
SMILES	FBPA coupling cs	Tau ThT inhib	Tau FP inhib	Sfp PPTase inh	Tau fluor counter
Cc1nc2ccccc2c2oc(C(=O)N3CCN(C(=O)c4ccco4)CC3)cc12	-1.6	-4.8%	-10.7%	70.8µM*	7.0%
O=C(Nc1nc2ccc(Cl)cc2s1)c1ccc(Br)o1	-0.4	-12.8%	-13.7%	2.7%	-6.7%
COc1ccc(OC)c(NC2=C(c3ccccc3)C(=O)c3ccccc32)c1	x	14.1µM*	7.6%	x	u
CC(=O)N1CCc2cc(S(=O)(=O)NC(Cc3ccccc3)C(=O)Nc3cccc(C)c3)ccc21 (stereo not given)	x	-1.9%	-13.5%	x	-21.6%
N#Cc1c(NC(=O)c2cnccn2)sc2c1CCCC2	-2.7	u	-11.8%	25.1µM*	-28.6%
O=C(NCCc1ccc(Cl)cc1)Nc1ccc(Cl)cc1	-2.3	-1.8%	-2.2%	5.1%	-7.7%
COc1ccccc1NC(=O)CSc1nnc(NC(=O)Nc2ccc(C)cc2)s1	x	2.9%	15.8µM*	x	u
CC(=O)Nc1ccc(C2Nc3c(C)cc(C)cc3-c3cc(C)nn32)cc1 (stereo not given)	x	-12.8%	3.6%	x	u
c1ccc2c(-n3ccnc3)nc(-c3ccoc3)nc2c1	4.1	u	u	-8.0%	-20.8%
COC1CCCN(Cc2nc(Cc3ccccc3F)no2)C1 (stereo not given)	1.0	2.1%	-2.5%	26.2%	0.7%
CCc1ccc(CNC(=O)c2cnc3sc(N4CCCCCC4)nn3c2=O)cc1	x	-3.0%	1.1%	x	1.8%
O=c1cc(-c2ccccc2)[nH]n1-c1ccc([N+](=O)[O-])cc1	-0.4	12.6µM*	5.0%	-1.6%	u
Cc1cccc(-c2nnc(C3CCN(S(=O)(=O)c4cccc(Cl)c4)CC3)o2)c1	x	u	0.4%	x	-17.9%
c1ccc(COc2ccc(-c3sc(Nc4ccccc4)n[n+]3-c3ccccc3)cc2)cc1	0.4	x	x	56.2µM*	x
CCN(CC)c1nc2ccccc2c(N)c1-c1ccccc1	x	-1.2%	3.8%	79.4µM*	-3.0%
CCSS(=O)(=O)c1cccc2cccnc12	0.9	u	u	20µM*	9.5%
CCCCc1ccc(S(=O)(=O)NNC(=S)NCc2ccco2)cc1	9.2	-8.9%	-7.5%	3.8%	-12.2%
CCCCNC(=O)c1ccc2c(c1)NC(=O)C(CS(=O)(=O)Cc1cccc(C)c1)N2 (stereo not given)	x	17.8µM*	u	x	u
COc1ccc(-c2noc(-c3ccc(N4CCCCC4)c([N+](=O)[O-])c3)n2)cc1	x	9.5%	-9.4%	x	-4.2%
Cc1ccc(CNC(=O)C2CC(c3cccc([N+](=O)[O-])c3)=NO2)o1 (stereo not given)	-2.4	u	11.0%	44.7µM*	-15.3%
Cc1cccc(/N=C/c2sc3ccccc3c2O)n1	-3.1	5.62µM*	u	11.7%	25.1µM*[fluorescent]
CCCC(=O)OCCNc1cc(SCc2ccco2)c2nonc2c1[N+](=O)[O-]	-12.7	3.98µM*	u	11.2µM*	4.47µM*[quencher]
O=c1c(-c2cccs2)nc2cnc(N3CCNCC3)nc2n1Cc1cccs1	3.1	x	x	17.8µM*	x

High-throughput results: PubChem, National Center for Advancing Translational Sciences (NCATS)
